Compound activity: PubChem, several laboratories
Anthrax LF prot = anthrax lethal factor protease inhibition; inhibition, % at 10 µM; multiplex microsphere protease cleavage assay, LF; P15917; hit rate 0.12% among 360,000; AID 588501; further: plate controls were buffer without enzyme for full effect and enzyme alone for no effect
Target sequence (P15917 whole entry, looked up): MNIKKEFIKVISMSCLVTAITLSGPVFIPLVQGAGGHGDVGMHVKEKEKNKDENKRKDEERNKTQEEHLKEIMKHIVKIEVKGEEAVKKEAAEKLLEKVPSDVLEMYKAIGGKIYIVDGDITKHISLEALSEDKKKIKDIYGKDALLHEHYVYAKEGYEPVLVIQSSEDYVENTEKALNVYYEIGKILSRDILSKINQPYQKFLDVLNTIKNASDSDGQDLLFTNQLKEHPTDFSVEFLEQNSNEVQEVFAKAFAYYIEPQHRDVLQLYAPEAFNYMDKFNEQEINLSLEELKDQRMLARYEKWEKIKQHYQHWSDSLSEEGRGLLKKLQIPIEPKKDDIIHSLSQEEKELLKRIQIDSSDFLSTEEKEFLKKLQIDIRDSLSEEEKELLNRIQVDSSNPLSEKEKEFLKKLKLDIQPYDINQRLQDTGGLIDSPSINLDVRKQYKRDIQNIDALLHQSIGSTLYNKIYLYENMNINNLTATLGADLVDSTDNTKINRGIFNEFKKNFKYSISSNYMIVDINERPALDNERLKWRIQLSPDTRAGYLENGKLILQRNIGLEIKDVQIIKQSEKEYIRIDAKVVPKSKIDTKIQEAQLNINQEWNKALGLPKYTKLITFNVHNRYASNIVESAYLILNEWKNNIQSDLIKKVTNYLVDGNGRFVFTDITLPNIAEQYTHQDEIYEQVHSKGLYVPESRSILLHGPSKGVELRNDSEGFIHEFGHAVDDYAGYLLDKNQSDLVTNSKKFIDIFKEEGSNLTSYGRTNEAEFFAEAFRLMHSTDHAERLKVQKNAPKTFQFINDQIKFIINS
BoNT-A LC inh2 = BoNT A light chain protease inhibition | multiplex microsphere protease substrate cleavage, flow cytometry | inhibition, % at 10 µM | AID 588499 | hit rate 0.17% among 360,000; further: plate controls were buffer without enzyme for full effect and enzyme alone for no effect
Bead autofluor = flagged as autofluorescent in microsphere protease counterscreen | compound autofluorescence counterscreen, microsphere flow cytometry; stronger effect = higher value | fluorescence intensity (test concentration not listed) | hit rate 3.1% among 360,000; in the data active means fluorescence intensity above about 16000; inconclusive means no clear call, values can overlap the other calls
MazEF act = activators of E. coli MazEF toxin-antitoxin RNase. P0AE70. FAM/BHQ RNA-DNA oligo cleavage fluorescence, 5 h. activation, % at 20 µM. hit rate 0.32% among 350,000. AID 504720; in the data active means activation above about 50%
BoNT-F LC inh = inhibitors of Botulinum neurotoxin F light chain protease; Multiplex microsphere protease cleavage assay, flow cytometry; inhibition, % at 10 µM; hit rate 0.22% among 360,000; AID 588497; in the data active means inhibition above about 35%, passing the limit was not always enough; inconclusive means no clear call, values can overlap the other calls; further: plate controls were buffer without enzyme for full effect and enzyme alone for no effect
An asterisk follows results filed as active; ? = inconclusive; / = not tested or not shown; + = active, no number. Rows were chosen to be rich in hits. Some 3.6% of all compounds tested hit in one or more screens of this group. Unless noted, no stated cut-off is given here; in the data, active means inhibition above about 30%; inconclusive means no clear call, values can overlap the other calls; inactive means below that.

SMILES | Anthrax LF prot | BoNT-A LC inh2 | Bead autofluor | MazEF act | BoNT-F LC inh
Cc1ccc(S(=O)(=O)N(C)c2ccccc2)cc1 | -0.6 | -0.3 | 3796 | -0.4 | 1.7
CCS(=O)(=O)N1Cc2ccccc2CC1C(=O)Nc1ccc(F)cc1 (stereo not given) | 0.6 | -0.8 | 4736 | 9.9 | 1.5
O=C(N/C(=C/c1ccc(F)cc1)C(=O)N1CCCC1)c1ccccc1 | 0.3 | -1.2 | 6020 | 7.2 | -0.8
COc1cccc(-c2ccc(=O)n(CC(=O)Nc3cc4c(cc3NC(C)=O)OCCO4)n2)c1 | 1.2 | ? | 21027* | -5.7 | -0.9
CCN(C(=O)COC(=O)COc1ccc(Cl)c(C)c1)C1CCS(=O)(=O)C1 (stereo not given) | 0.2 | -9.8 | ? | 4.6 | -16.3
CCOc1ccccc1N(C)S(=O)(=O)c1ccc2[nH]cc(C(=O)N(CCOC)CCOC)c(=O)c2c1 | -0.2 | -1.7 | 3666 | -10.6 | -2.2
Cc1ccc(C(=O)C[n+]2cccc3ccccc32)cc1 | 15.9 | 10.9 | 5828 | -21.7 | 53.3*
CCN(CC)C(=O)CC(c1ccccc1)c1ccco1 (stereo not given) | -5.2 | -0.9 | 24247* | -4.5 | -3.0
Cn1c(SCC(=O)NNC(=O)c2ccccc2)nnc1C1CC1 | -2.5 | -0.7 | 5730 | 9.3 | -6.2
Cc1noc(NS(=O)(=O)c2ccc(NC(=O)c3ccoc3C)cc2)c1C | -2.9 | 0.2 | 6406 | 1.8 | 1.4
CCN(CC)S(=O)(=O)c1cc(C(=O)OC)ccc1Cl | -3.9 | -0.7 | 20925* | -1.0 | -3.6
COc1cc(/C=N\Nc2nc(-c3ccc(C)cc3)c(NC(C)=O)s2)ccc1O | -7.1 | 0.2 | 6243 | 21.2 | 1.8
COc1ccc(OC)c(-c2cc(C(=O)NCCCn3ccnc3)no2)c1 | -7.2 | -2.6 | 24152* | 4.5 | -4.3
CNc1nc(-c2ccccc2)nnc1C(F)(F)F | -1.7 | ? | 22123* | 4.0 | 0.4
COc1ccc(S(=O)(=O)n2cnc3ccccc32)cc1 | 13.1 | -0.6 | 3383 | 0.2 | -13.4
COC(=O)c1ccc(NC(=O)CCc2c(C)nc3ncnn3c2C)cc1 | 0.1 | -1.1 | 22498* | -9.3 | -3.4
CC(=O)N1C(=O)C(=C2C=C(C)OC(C)=C2)c2ccccc21 | -1.0 | 0.2 | 23162* | + | 4.1
CCc1c(C(=O)NN2C(=O)C3CCCCC3C2=O)csc1C (stereo not given) | 0.3 | -1.0 | 2466 | 5.9 | -0.6
CCC(C(=O)N1CCN(c2ncccn2)CC1)c1ccccc1 (stereo not given) | 2.0 | 1.2 | 3842 | 7.2 | 6.2
CC(=O)c1cc(-c2ccccc2)n(CC(=O)N2CCC(C)CC2)c1C | 0.0 | ? | 17028* | -13.7 | -3.9
Cc1ccc(NC(=S)NNC(=O)Cn2nc(C(F)F)cc2C(F)F)cc1 | -0.7 | -0.8 | 2523 | 1.0 | -0.2
CC1Cc2ccccc2N1CC(=O)NC(=O)NC1CCCC1 (stereo not given) | -1.5 | 0.2 | 3291 | 4.5 | -1.5
C/C(CC(=O)Nc1ccc2c(c1)OCO2)=N\NC(=O)OC(C)(C)C | -0.1 | 5.0 | 4752 | 5.9 | 42.2*
CCOC(=O)c1c(NC(=O)c2ccc(Cl)cc2)csc1C | 0.0 | 0.4 | 2320 | 6.1 | -0.4
Cc1ccc(C(c2nnnn2C2CCCCC2)N(C)C2CCCCC2)cc1 (stereo not given) | -1.0 | -0.2 | 7015 | 1.1 | -3.2
SMILES | Anthrax LF prot | BoNT-A LC inh2 | Bead autofluor | MazEF act | BoNT-F LC inh
c1ccc(Cc2nnc3sc(-c4ccccn4)nn23)cc1 | 0.2 | ? | 21625* | 7.4 | 5.7
CCOC(=O)c1c(C)[nH]c(C)c1S(=O)(=O)NCCc1ccco1 | 2.1 | 0.4 | 6011 | 7.3 | -5.3
COC(=O)c1ccc(C(=O)OC)nc1 | -4.9 | 0.8 | 4086 | -2.7 | 35.4*
COc1cccc(C(C(=O)NCc2ccccc2)N(C(=O)c2csnn2)C2CC2)c1 (stereo not given) | 1.4 | -0.7 | 6002 | 1.6 | 1.8
COC(=O)c1ccccc1NC(=O)c1cc(-c2cccs2)on1 | -1.1 | 0.7 | 20518* | -52.1 | 1.9
O=C(CSc1nnc(-c2ccccc2)n1-c1ccccc1)c1cccs1 | -1.1 | ? | 21163* | 0.5 | -6.1
COc1ccc(C)cc1N1CC(C(=O)Nc2ccccc2C(=O)NC2CC2)CC1=O (stereo not given) | 2.9 | 1.0 | 8322 | -1.2 | 3.8
CN(/N=C/C=C/c1ccccc1)C1=NS(=O)(=O)c2ccccc21 | 0.8 | -0.2 | 2006 | 1.8 | -4.2
CCn1c2ccccc2c2nnc(SCC(=O)Nc3ncccn3)nc21 | -1.1 | ? | 21373* | -3.5 | 3.0
CNC(C)C(=O)NC(C(=O)N1CCCC1C(=O)NNc1ccccc1)C(C)C (stereo not given) | -9.7 | 0.6 | 3852 | -3.6 | -0.7
CC(C)n1c(=O)c2c(O)cc(=O)oc2c2ccccc21 | -0.7 | ? | 21712* | -4.3 | 3.7
O=C(C[n+]1cccc2ccccc21)c1ccc(Br)cc1 | 16.1 | 6.9 | 8510 | -35.2 | ?
CCN1CCCC1CN=Cc1c(O)n(-c2ccccc2)c(=O)c2ccccc12 (stereo not given) | 3.8 | ? | 27436* | -15.2 | 3.8
Cc1cc(C)n2nc3nc4c(cc3c2n1)CCCC4 | 1.7 | ? | 19863* | -2.1 | 6.4
Cc1cc2cc(CNC(=O)c3ccco3)ccc2n1C | -17.5 | 27.9 | 4270 | -8.4 | -56.6
COc1ccc(/C=N/N2CCN(Cc3ccc(C)cc3)CC2)cc1Br | -6.2 | -3.0 | 4367 | -2.9 | 43.3*
Cc1ccc(S(=O)(=O)NCCn2nc(C)nc2C)cc1 | -1.2 | 0.9 | 5083 | 7.2 | -4.3
O=C(NCCC1=CCCCC1)C1CCN(S(=O)(=O)N2CCCC2)CC1 | 2.9 | -0.1 | 4005 | 10.4 | -0.6
N#Cc1c(N)sc(=S)c2c1CCCCC2 | 4.1 | 6.1 | 3216 | -12.8 | -42.7
COC(=O)CSc1nnc(CNC(=O)c2ccc(S(=O)(=O)N(C)C)cc2)n1C | 1.3 | -0.8 | 2221 | -0.4 | -0.4
Nc1c(C(=O)OCC2CCCO2)c2nc3ccccc3nc2n1C1CCCC1 (stereo not given) | -0.2 | -19.5 | 32531* | 6.5 | -28.9
Cc1ccc(CN(C)CCc2ccccn2)cc1 | -1.0 | 0.3 | 12063 | -14.3 | -8.3
COc1cc(CN2CCNC(=O)C2CC(=O)NC2CCCC2)cc(OC)c1 (stereo not given) | 3.3 | 2.0 | 5993 | -0.2 | 8.8
O=C(Nc1ccon1)c1cccc(S(=O)(=O)N2CCCC2)c1 | 4.0 | -0.4 | 19894* | 1.1 | -1.5
COc1ccc(-c2cc(O)cc(O)c2)cc1 | -3.9 | -1.7 | 16572* | -15.6 | -3.0
SMILES | Anthrax LF prot | BoNT-A LC inh2 | Bead autofluor | MazEF act | BoNT-F LC inh
O=C(Nc1cccn(Cc2c(Cl)cccc2Cl)c1=O)c1ccccc1Cl | -6.2 | ? | 21806* | -6.3 | -4.6
COc1cc(Cl)c(C)cc1NC(=O)CCCn1c(=O)oc2ccccc21 | -0.1 | 0.9 | 1982 | 1.4 | 6.3
Cc1nnc(SC(C)C(=O)Nc2ccc(S(=O)(=O)N3CCCCCC3)cc2)s1 (stereo not given) | -2.1 | -0.1 | 22908* | 7.4 | -1.0
O=C(CCCl)Nc1cc(SCCO)cc([N+](=O)[O-])c1 | -1.6 | -0.8 | 20902* | 3.3 | -1.5
N=c1oc2ccc3ccccc3c2cc1-c1nc(-c2ccccc2)cs1 | 32.0* | 34.2* | 7671 | -37.6 | 23.2
Cc1c(NC(=O)NCc2ccccc2)c(=O)n(-c2ccccc2)n1C | -1.5 | 2.0 | 22336* | -1.0 | 2.1
